# Article PMC4336329 (PLoS ONE, 2015)
# In all, about 310,000 compounds went through this assay and about 14,000 (4.5%) showed an effect of 50% or more. Effects have a minus sign here. The sample holds strong results, similar compounds and a random draw of the others, so the mix is not that of the screen.
# Target: human ether-à-go-go-related gene (hERG) potassium channel (human, UniProt Q12809)
# Assay: primary screen, population patch clamp on CHO cells stably expressing hERG; higher = less effect of the substance
# 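Further: peak tail current of the secondary pulse compared with the same well before compound.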
# Chain of human ether-à-go-go-related gene (hERG) potassium channel (Q12809 whole entry, looked up): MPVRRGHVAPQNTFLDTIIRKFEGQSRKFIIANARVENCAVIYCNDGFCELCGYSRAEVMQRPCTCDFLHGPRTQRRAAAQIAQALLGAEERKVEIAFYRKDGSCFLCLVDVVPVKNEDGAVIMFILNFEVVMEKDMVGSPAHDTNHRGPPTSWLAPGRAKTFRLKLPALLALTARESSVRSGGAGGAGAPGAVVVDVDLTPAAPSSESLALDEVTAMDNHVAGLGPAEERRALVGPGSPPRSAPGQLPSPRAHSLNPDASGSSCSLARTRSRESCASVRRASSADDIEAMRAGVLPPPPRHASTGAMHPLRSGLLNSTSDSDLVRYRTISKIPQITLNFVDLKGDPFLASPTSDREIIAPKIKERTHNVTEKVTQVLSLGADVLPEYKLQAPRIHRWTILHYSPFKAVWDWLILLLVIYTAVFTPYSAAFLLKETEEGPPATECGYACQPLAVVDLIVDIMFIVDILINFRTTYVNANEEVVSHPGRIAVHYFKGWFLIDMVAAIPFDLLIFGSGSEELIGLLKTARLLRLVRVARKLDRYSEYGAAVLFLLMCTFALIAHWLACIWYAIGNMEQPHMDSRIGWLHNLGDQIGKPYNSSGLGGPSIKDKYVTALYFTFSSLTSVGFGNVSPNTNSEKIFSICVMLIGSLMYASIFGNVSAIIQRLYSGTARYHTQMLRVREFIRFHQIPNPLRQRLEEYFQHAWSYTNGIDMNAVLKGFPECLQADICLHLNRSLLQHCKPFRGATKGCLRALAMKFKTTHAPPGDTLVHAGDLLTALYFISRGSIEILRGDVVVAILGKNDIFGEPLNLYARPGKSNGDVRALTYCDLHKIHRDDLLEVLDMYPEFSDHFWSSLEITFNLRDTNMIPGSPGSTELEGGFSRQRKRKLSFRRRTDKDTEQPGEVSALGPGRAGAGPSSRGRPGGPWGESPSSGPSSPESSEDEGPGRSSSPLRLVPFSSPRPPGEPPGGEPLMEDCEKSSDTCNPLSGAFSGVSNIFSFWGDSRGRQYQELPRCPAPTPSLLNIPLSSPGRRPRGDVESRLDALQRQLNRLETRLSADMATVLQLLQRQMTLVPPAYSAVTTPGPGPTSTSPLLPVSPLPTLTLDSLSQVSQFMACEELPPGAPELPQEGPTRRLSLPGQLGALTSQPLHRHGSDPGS
row,Compound,"hERG current change (%, negative = inhibition) at 10uM [%]"
1,CCC1CCCCN1C(=O)c1cc2c(=O)n3cccc(C)c3nc2s1 (stereo not shown),4.01
2,COc1ccc(C(=O)N/C(=C\c2ccc3c(c2)OCO3)C(=O)NCCc2nc3ccccc3[nH]2)cc1,-39.4
3,CCOc1ccc(N(C(=O)c2cnccn2)C(C(=O)NC2CCCCC2)c2ccc(O)cc2)cc1 (stereo not shown),10.4
4,O=C(COc1ccccc1)NCCc1nc2ccccc2[nH]1,-6.21
5,COc1ccc(C2C(C(=O)Nc3cccnc3)=C(C)Nc3nc(-c4cccs4)nn32)cc1 (stereo not shown),-39.6
6,CNC(=O)C(=O)NCCCN1CCOCC1,7.92
7,CN1CCC(CO)(Cc2ccccc2)CC1,16.2
8,CC(=O)N1CCN(c2ccnc3cc(Cl)ccc23)CC1,-50.4
9,COc1ccc(-n2c(SCC(=O)Nc3nccs3)nnc2-c2ccccc2)cc1,-62.5
10,O=C1CCN(Cc2ccc(Cl)cc2)N1,10.8
11,CCCc1cc(=O)[nH]c(SCC(=O)Nc2nonc2N)n1,-5.4
12,CC(=O)c1ccccc1NS(=O)(=O)c1ccc2c(c1)CC(=O)N2,2.66
13,COc1ccc(C(=O)C2CCN(CC(=O)Nc3cc(C)cc(C)c3)CC2)cc1,-65.2
14,c1ccc(CN2CCN(Cc3c[nH]c4ccccc34)CC2)cc1,-30.2
15,COc1ccc(Cl)cc1NC(=O)CN(C)C(=O)CCCNC(=O)c1ccc(Cl)cc1,-55.4
16,C=C1CC(C)OC(c2ccccc2OCC(O)CN2CCCCC2)C1 (stereo not shown),-72.4
17,O=c1[nH]c(CN2CCN(c3ccc(F)cc3)CC2)nc2ccccc12,-15.1
18,CC(C)(CO)NCc1c(OCc2ccc(Cl)cc2)ccc2ccccc12.Cl,-75.6
19,COc1cccc(C(=O)NCCS(=O)(=O)NCc2ccc(Cl)cc2)c1,-36.5
20,Cc1ccc(S(=O)(=O)NNC(=O)C2COc3ccccc3O2)cc1 (stereo not shown),5.24
21,O=C(Cn1c(SCC(=O)NC2CCCC2)nnc1-c1ccncc1)Nc1ccc2c(c1)OCO2,-11.7
22,COc1ccc(OC(=O)c2cccc([N+](=O)[O-])c2)c(C(=O)/C=C/c2cccs2)c1,3.99
23,O=C(Nc1ccc(Cl)cc1Cl)c1csc(-c2cccnc2)n1,-1.42
24,Cl.c1ccc(CNc2nc(N3CCN(Cc4ccccc4)CC3)nc3ccccc23)cc1,-65.9
25,CCOC(=O)N1CCC(N2Cc3cccc(C(=O)Nc4ccc(OC)c(OC)c4)c3C2=O)CC1,-9.58
26,Cc1cccc(N2CCN(CC(O)COc3ccccc3Cl)CC2)c1 (stereo not shown),-56

row,Compound,"hERG current change (%, negative = inhibition) at 10uM [%]"
1,CC(C)(C)c1ccc(C(=O)N2CCN(S(=O)(=O)c3ccc(Br)s3)CC2)cc1,1.21
2,COc1ccc(-c2ccc(=O)n(CC(=O)Nc3nnc(C(C)C)s3)n2)cc1OC,11.9
3,CCOC(=O)CSc1nc(-c2ccncc2)ccc1C#N,-61.6
4,COc1ccc(CNC(=O)CCn2nc(C)c3c(C)n(-c4ccccc4)nc3c2=O)c(OC)c1,11.8
5,CCN(CC)CCn1c(=S)[nH]c2cc(Cl)ccc2c1=O,-63.2
6,CCN(CC)S(=O)(=O)c1ccc(OC)c(NC(=O)C2CC(=O)N(c3ccc(C)cc3)C2)c1 (stereo not shown),-19.6
7,COCCCNCC(O)COc1cccc2[nH]c(C)cc12 (stereo not shown),10
8,CC(C)c1ccc(O)c(NC(=S)NC(=O)c2cccnc2)c1,11
9,CN(C)CCCN(C(=O)c1cccc(N2C(=O)CCC2=O)c1)c1nc2cc3c(cc2s1)OCO3.Cl,-24
10,COc1ccc(C2=NN(C(=O)CCC(=O)O)C(c3ccc([N+](=O)[O-])cc3)C2)cc1 (stereo not shown),10.2
11,COC(=O)C1(C)NC(c2ccco2)C2C(=O)N(c3ccc(C)cc3)C(=O)C21 (stereo not shown),-22.5
12,CSCCC(NC(=O)COc1ccccc1)C(=O)OCC(=O)c1ccccc1 (stereo not shown),4.14
13,Nn1c(SCc2cccc(F)c2)nnc1-c1cccnc1,9.33
14,CCOC(=O)C1(Cc2cccc(OC)c2)CCN(Cc2cccc(OCC)c2O)CC1,-56.8
15,COC(=O)c1cc(C(=O)N2CCOCC2)cc([N+](=O)[O-])c1,21.7
16,c1ccc(CN2CCN(c3nc4ccccc4s3)CC2)cc1,11.8
17,O=C(c1cc(C2CC2)nn1-c1ccccc1)N1CCN(S(=O)(=O)c2cccc(F)c2)CC1,-28.1
18,Cc1ccc(Cn2nc(C)c3cc(C(=O)OCC(N)=O)sc32)cc1,7.64
19,C/C(=N\NC(=O)c1cc(-c2ccccc2C)nc2ccccc12)c1cccnc1,-10.3
20,O=C(CSc1nnc2n(C3CCCC3)c(=O)c3ccccc3n12)N1CCCCCC1,-51.1
21,Cc1c(CNCCCc2ccccc2)c(C(=O)O)c(C)n1Cc1ccccc1,4.03
22,Cc1cc2cc3c(C)cc(=O)oc3c(C)c2o1,19.8
23,CCc1nc(N=Nc2c(O)[nH]c3ccccc23)c2c3c(sc2n1)CCC3,13.7
24,CN1CCN(NC(=O)c2ccc(S(=O)(=O)N3CC4(C)CC3CC(C)(C)C4)cc2)CC1.Cl (stereo not shown),-2.07
25,COc1cccc(CNC(=O)CCC2CCCN(C(=O)c3cc4ccccc4o3)C2)c1 (stereo not shown),-47.7
26,CC(=O)c1ccc(NC(=O)CSc2nnc(-c3ccco3)c(-c3ccco3)n2)cc1,-33
